Bioassay records deposited in PubChem by National Center for Advancing Translational Sciences (NCATS).
Sampled rows, rich in hits. Any-hit rate of the full collection: about 2.3%.
BRCT inh green = BRCA1 BRCT-phosphoprotein interaction inhibition; P38398; BRCA1 BRCT-phosphopeptide binding, green fluorescence polarization; Potency, µM (doses to about 76.9 µM), for inactives: top-dose activity change, negative = inhibition, most hits filed as inhibitors; 75,000 tested, 0.05% active;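 also: potency is read from the fitted curve at half-maximal effect; plate controls were peptide without protein for full effect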
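Compounds were incubated for 12 min at room temperature with a complex of 100 nM fluorescein-tagged pBACH1 decapeptide and 250 nM His-tagged BRCT protein. Buffer was phosphate pH 7.3 with EDTA, DTT and Tween 20. Disruption of binding lowers the polarization signal.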
Pol III holo inh = blocks replication by bacterial DNA polymerase III holoenzyme; Potency, µM (top dose mostly 57.1 µM), inactives show top-dose activity change, negative = inhibition; 71,000 tested, 0.25% active; AID 603; reconstituted DNA polymerase III holoenzyme replication, biochemical; also: potency is read from the fitted curve at half-maximal effect; % is scaled to controls: 0 for no effect and ±100 for the full control effect
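Reconstituted *E. coli* holoenzyme (0.35 nM Pol III, 1 nM beta, 154 nM SSB, 2 nM primase) was preincubated with compound for 15 min at RT. Synthesis on 1.4 nM ssM13Gori ran 35 min, then was stopped with PicoGreen/EDTA and read as dsDNA fluorescence.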
BRCT PPI red = inhibitors of human BRCA1 BRCT-phosphoprotein interaction (red fluorophore). P38398. BRCT-phosphopeptide binding, red fluorescence polarization. Potency, µM (series often up to 76.9 µM), inactives show top-dose activity change, negative = inhibition, hits mostly inhibitors. 75,000 tested, 0.03% active. AID 892; also: % is scaled to controls: 0 for no effect and ±100 for the full control effect
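Rhodamine-labelled pBACH1 10-mer (100 nM) bound to BRCT domain (100 nM) at pH 7.3; compounds incubated 12 min room temperature, polarization read. Free peptide defines full inhibition; unlabelled decapeptide titrated as control.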
Tau filament bind = binds recombinant human tau filaments; AID 596; recombinant tau filaments, thioflavin S fluorescence, 15 h; filaments grown with octadecylsulfate alongside compound; 71,000 tested, 2% active; Potency, µM (doses to about 57.1 µM), for inactives: at the top dose activity change, negative = inhibition;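 also: potency is read from the fitted curve at half-maximal effect; % is scaled to controls: 0 for no effect and ±100 for the full control effect; actives lower thioflavin S fluorescence by blocking filaments or displacing dye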
Target sequence (P10636 whole entry, looked up): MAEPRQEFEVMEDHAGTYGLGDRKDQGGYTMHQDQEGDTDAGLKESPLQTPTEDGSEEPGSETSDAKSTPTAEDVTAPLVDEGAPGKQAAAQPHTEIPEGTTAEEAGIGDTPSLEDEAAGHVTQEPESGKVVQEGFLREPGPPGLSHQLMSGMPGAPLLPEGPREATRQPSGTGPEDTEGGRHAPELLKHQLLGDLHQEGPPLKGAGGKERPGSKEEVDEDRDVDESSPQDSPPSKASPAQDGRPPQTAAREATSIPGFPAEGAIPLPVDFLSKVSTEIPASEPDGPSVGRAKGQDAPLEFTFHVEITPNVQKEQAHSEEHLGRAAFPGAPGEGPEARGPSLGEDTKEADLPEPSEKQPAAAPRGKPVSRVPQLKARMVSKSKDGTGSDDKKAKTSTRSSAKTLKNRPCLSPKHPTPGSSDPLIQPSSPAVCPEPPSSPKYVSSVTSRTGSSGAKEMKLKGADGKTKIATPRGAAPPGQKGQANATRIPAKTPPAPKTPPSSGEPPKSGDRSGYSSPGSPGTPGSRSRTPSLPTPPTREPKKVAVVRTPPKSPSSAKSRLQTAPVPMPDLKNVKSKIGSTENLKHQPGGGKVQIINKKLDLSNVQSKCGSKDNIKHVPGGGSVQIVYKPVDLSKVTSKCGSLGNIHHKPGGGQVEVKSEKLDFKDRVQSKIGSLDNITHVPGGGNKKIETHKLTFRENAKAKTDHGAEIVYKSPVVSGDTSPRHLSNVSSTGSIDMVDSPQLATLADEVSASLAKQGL
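Read-out: ThS fluorescence, 450 nm excitation/510 nm emission; lower signal marks blocked filament formation or displaced dye. Tau at 1 uM with 30 uM ODS, 10 uM ThS, 5 mM DTT, 100 mM NaCl, 10 mM HEPES pH 7.4; 15 h, 37 C.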
Hsp90 Hop PPI = changes Hsp90-Hop TPR2A binding signal, up or down | AlphaScreen TPR2A-His6 binding biotin-Hsp90 C-terminal peptide | Potency, µM (series often up to 57 µM), for inactives: at the highest dose activity change, negative = inhibition | 71,000 tested, 0.44% active | AID 595; active = well fitted curve in either direction with a large enough effect; inconclusive = small, poorly fitted or top-dose-only effect, or another doubt; also: potency is read from the fitted curve at half-maximal effect; % is scaled to controls: 0 for no effect and ±100 for the full control effect
YjeE inh = YjeE (TsaE) inhibition, E. coli; 71,000 tested, 0.05% active; P0AF67; purified YjeE enzyme, qHTS inhibition assay; Potency, µM
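Purified YjeE (10 uM) with BODIPY Texas Red-labeled ADP probe (2 uM); compounds pin-transferred, 15 min at room temperature. Binding inhibition read as decreased fluorescence polarization; ADP titration as control.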
Numbers without * were called inactive; i = inactive; u = inconclusive; x = no result shown; ! = not active in a repeat; [ ] = dose if it differs, or a comment. Unless noted, calls follow the shape of the dose curve; as a rule, active = well fitted curve in the direction sought with a large enough effect; inconclusive = small, poorly fitted or top-dose-only effect, or another doubt; inactive = no such curve, though single readings can be large; an effect the other way counts as inactive or inconclusive.

SMILES | BRCT inh green | Pol III holo inh | BRCT PPI red | Tau filament bind | Hsp90 Hop PPI | YjeE inh
CCc1ccc(S(=O)(=O)Nc2ccc(O)c(C(=O)O)c2)cc1 | -0.9% | x | 0.1% | x | x | x
Cc1ccccc1-c1cncnc1NCc1ccccc1 | 2.2% | -9.8% | 1.1% | -5.2% | -1.0% | i
COC(=O)c1ccccc1NC(=O)CSc1nnnn1-c1ccc(C)cc1C | 0.0% | -1.7% | -1.9% | 10µM* | -11.6% | i
CC#C[C@@]1(O)CC[C@@H]2[C@@H]3CCC4=CC(=O)CCC4=C3[C@@H](c3ccc(N(C)C)cc3)C[C@]21C | x | -1.9% | x | 31.6µM* | u | i
CCOC(=O)C(C)Sc1nc(-c2ccco2)cc(C(F)(F)F)c1C#N (centres undefined) | 0.2% | -6.6% | 0.0% | 20µM* | u | i
FC(F)(F)c1cccc(-c2noc(-c3cc(-c4ccccc4)c(C(F)(F)F)s3)n2)c1 | 0.2% | x | -0.2% | x | x | x
CC1CCC2C(=O)N3C(CCC(C)C3c3ccccc3Br)C(=O)N2C1c1ccc(C#CCN(C)C)cc1 (centres undefined) | -2.4%[15.4 µM] | x | -0.5%[15.4 µM] | x | x | x
Oc1ccc(CNCc2ccccc2)c2cccnc12 | -1.9%[15.4 µM] | -5.0%[11.4 µM] | -2.0%[15.4 µM] | -26.8%[11.4 µM] | u | i
COc1ccccc1N1CCN(Cc2cc(Br)c(O)c3ncccc23)CC1 | -1.7% | -4.3% | -0.7% | -9.8% | -11.4%[2.3 µM] | i
CN[C@@H]1[C@H](O[C@H]2[C@@H](O[C@@H]3[C@@H](O)[C@@H](O)[C@@H](N=C(N)N)[C@@H](O)[C@@H]3N=C(N)N)O[C@@H](C)[C@]2(O)CO)O[C@H](CO)[C@@H](O)[C@@H]1O | 0.2%[34.4 µM] | -1.2%[25.6 µM] | 0.1%[34.4 µM] | -7.9%[25.6 µM] | -0.3%[26 µM] | i
C[C@@H]1C[C@@H]2[C@H]3CCC4=CC(=O)C=C[C@]4(C)[C@]3(Cl)[C@@H](O)C[C@@]2(C)[C@@]1(O)C(=O)CO | -0.9% | -4.0% | -1.0% | -10.9% | -12.0% | i
Cc1ccc(S(=O)(=O)N2CCCC2C(=O)Nc2ccc(O)cc2)cc1 (centres undefined) | -2.9% | -4.3% | 1.0% | -3.9% | 1.6% | i
O=Nc1c(-c2c(O)[nH]c3ccccc23)[nH]c2ccccc12 | 1.5% | -14.3% | 2.6% | 0.398µM* | 12.6µM*! | i
O=C(CSc1nnc2ccccn12)c1ccc(OC(F)F)cc1OC(F)F | 5.0% | -10.4% | -0.1% | 12.6µM* | -8.9% | i
COc1ccc([N+](=O)[O-])cc1N | 0.8% | -3.8% | 0.0% | -4.6% | 0.4% | i
O=C(Nc1ccc(O)cc1)C1CC=CCC1 (centres undefined) | 1.3% | -4.7% | -6.7% | 12.6µM* | u | u
C1=CC2c3ccccc3NC(c3ccncc3)C2C1 (centres undefined) | -1.5% | -1.5% | -0.4% | 7.94µM* | u | i
O=[N+]([O-])c1cccc2c(Br)[nH]nc12 | -4.0% | -7.9% | -1.5% | 39.8µM*! | -2.5% | i
CC(=O)c1c(COC(=O)c2cccnc2)nc2ccccc2[n+]1[O-] | -1.9% | -5.3% | -0.7% | 20µM* | -10.7% | i
C/C(=N/O)[C@@H]1C[C@H](CC(=O)O)C1(C)C | -0.4%[15.4 µM] | -3.4%[11.4 µM] | 0.3%[15.4 µM] | 9.5%[11.4 µM] | -1.9%[11 µM] | i
O=C(O)CCC(=O)Nc1ccc(N2CCCCCC2)cc1 | 0.9% | 2.2% | -0.2% | -11.5% | -7.3% | i
Cc1ccc2nc(NC(=O)CN(C)S(=O)(=O)c3cccc4nsnc34)sc2c1 | -3.9% | -0.4% | -1.3% | 15.8µM* | 4.8% | i
CCn1c(=O)c(C(=O)CN2CCCc3ccccc32)c(N)n(Cc2ccccc2)c1=O | 2.7% | 6.4% | 1.3% | 25.1µM* | -23.6% | i
Oc1c(CN2CCN(c3ccccn3)CC2)cc(Cl)c2cccnc12 | -3.3% | -4.7% | 1.5% | -23.5% | 7.94µM* | i
Nc1c2c(nc3ccccc13)CCCC2 | 3.7% | -10.0% | 1.1% | 43.6% | -2.9% | i
